High-throughput results deposited in PubChem by National Center for Advancing Translational Sciences (NCATS).
FLuc inh-1 = Firefly luciferase inhibition profiling of diverse chemical library using quantitative high-throughput screening | purified P. pyralis luciferase, luminescence, biochemical | Potency, µM (top dose mostly 115 µM), hits mostly inhibitors | 76,000 tested, 2.5% active; also: nearly all actives have a fitted effect of over 65% in size
Target sequence (P08659 whole entry, looked up): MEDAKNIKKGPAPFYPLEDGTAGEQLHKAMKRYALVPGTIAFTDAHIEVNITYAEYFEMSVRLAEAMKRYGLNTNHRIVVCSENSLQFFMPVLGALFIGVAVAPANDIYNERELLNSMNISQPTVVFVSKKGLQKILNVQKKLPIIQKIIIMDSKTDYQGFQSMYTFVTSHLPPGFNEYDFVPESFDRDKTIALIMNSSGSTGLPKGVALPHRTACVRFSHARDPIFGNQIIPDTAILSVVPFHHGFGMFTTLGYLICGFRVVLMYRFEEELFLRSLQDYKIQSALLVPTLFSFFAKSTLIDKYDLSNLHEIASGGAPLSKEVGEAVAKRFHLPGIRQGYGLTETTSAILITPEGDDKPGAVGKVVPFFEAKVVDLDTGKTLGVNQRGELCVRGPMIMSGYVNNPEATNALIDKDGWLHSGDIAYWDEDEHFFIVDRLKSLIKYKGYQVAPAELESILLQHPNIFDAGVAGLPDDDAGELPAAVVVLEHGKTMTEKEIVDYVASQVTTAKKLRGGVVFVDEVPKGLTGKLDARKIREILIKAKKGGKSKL
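FLuc 10nM, D-luciferin 10uM, ATP 10uM, Mg acetate 10mM, Tris acetate pH 7.5, Tween/BSA; cpd qHTS; enzyme added last; CCD luminescence.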
SNCA expr inh = Primary qHTS assay for inhibitors of alpha-synuclein gene (SNCA) expression; HEK-293 SNCA-luciferase knock-in, luminescence, 24 h; Potency, µM (top dose mostly 57.2 µM), most hits filed as inhibitors; 140,000 tested, 0.17% active; also: nearly all actives have a fitted effect of over 45% in size
NPR1 antag = Natriuretic polypeptide receptor (hNpr1) antagonism - Primary qHTS; Atrial natriuretic peptide receptor 1 (Homo sapiens), P16066; HEK293 hNpr1 GloSensor cGMP, ANP-stimulated luminescence; Potency, µM (series often up to 46.3 µM), hits mostly inhibitors; 76,000 tested, 1.6% active; calls by dose curve; also: nearly all actives have a fitted effect of over 60% in size
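Compound pre-incubated 30 min at room temperature on GloSensor-loaded HEK293 cells stably carrying hNpr1 and the pGS-40F cGMP biosensor. Stimulation uses hNppA at 0.1 nM final; luminescence is taken at baseline and 20 min post-agonist.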
HEK293 viab = GF-AFC viability counterscreen for inhibitors of alpha-synuclein gene (SNCA) expression; AID 1671193, 2021; HEK-293-SNCA-luc viability, GF-AFC fluorescence, 24 h; Potency, µM (highest dose often 57.1 µM), usual class: cytotoxic; 150,000 tested, 0.12% active; also: nearly all actives have a fitted effect of over 30% in size
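Cytotoxicity counterscreen: after 24 h compound treatment of genome-edited SNCA-luciferase HEK-293 cells, live-cell protease substrate GF-AFC read by fluorescence after 30 min; activity scaled between DMSO (0%) and medium-only (-100%), curves Hill-fitted.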
3T3 cytotox = Cytotoxic Profiling in NIH 3T3 Cell Line of Diverse Libraries Using Quantitative High-Throughput Screening. NIH 3T3 viability, CellTiter-Glo ATP luminescence, 48-72 h. Potency, µM (series often up to 96.7 µM), most hits filed as inhibitors. 94,000 tested, 4.3% active. AID 1345082, 2018; also: nearly all actives have a fitted effect of over 55% in size
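ATP-dependent luminescence (CellTiter-Glo) served as the viability signal for NIH 3T3 cells treated with compound for 48 or 72 hr at 37 °C.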
HEK cytotox = Cytotoxic Profiling in HEK 293 Cell Line of Diverse Libraries Using Quantitative High-Throughput Screening | HEK 293 viability, ATP luminescence (CellTiter-Glo), 48-72 h | Potency, µM (doses to about 115 µM), actives largely listed as inhibitors | 94,000 tested, 6.6% active | AID 1345083, 2018; also: nearly all actives have a fitted effect of over 60% in size
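ATP-coupled CellTiter-Glo luminescence served as viability read-out, recorded 10 min after reagent addition at room temperature. HEK 293 cells, 250 cells/well, had been incubated with pintool-transferred compound for 48 or 72 hr at 37 degree Celsius.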
FLuc SDR -ATP = Firefly luciferase (FLuc-C-HiBiT) SDR gain of signal screen - without ATP; 1,300 tested, 7.8% active; Potency, µM (top dose mostly 32.7 µM), hits mostly activators; Purified FLuc-C-HiBiT, Nano-Glo HiBiT luminescence, no ATP; shares compounds with FLuc inh-1; also: nearly all actives have a fitted effect of over 55% in size
FLuc SDR ATP = Firefly luciferase (FLuc-C-HiBiT) SDR gain of signal screen - plus ATP; 1,300 tested, 8.7% active; shares compounds with FLuc inh-1; AID 1963319, 2024; purified FLuc-C-HiBiT + ATP, HiBiT complementation luminescence; Potency, µM (series often up to 32.7 µM), most hits filed as activators;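 also: signal reports ligand binding via conformational change of the enzyme rather than luciferase catalysis; nearly all actives have a fitted effect of over 55% in size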
FLuc inh-2 = Firefly luciferase (FLuc-C-HiBiT) enzymatic inhibition screen - Functional assay; shares compounds with FLuc inh-1; purified FLuc-C-HiBiT enzyme, luciferin luminescence; Potency, µM (series often up to 32.7 µM), most hits filed as inhibitors; 1,300 tested, 42% active; also: nearly all actives have a fitted effect of over 70% in size
Each line names hits and unclear results; the compound was inactive in the other large screens (follow-up assays come after a bar, where shown). Hits are enriched below; roughly 7.4% of the tested compounds scored in any of these assays. Unless noted, calls follow the shape of the dose curve; as a rule, active = well fitted curve in the direction sought with a large enough effect; inconclusive = small, poorly fitted or top-dose-only effect, or another doubt; inactive = no such curve, though single readings can be large; an effect the other way counts as inactive or inconclusive.

O=C(Nc1cccc(Cl)c1)c1cc(-c2ccc3c(c2)OCCO3)on1	none (no result: FLuc inh-1, NPR1 antag, 3T3 cytotox, HEK cytotox) | FLuc SDR -ATP inconclusive | FLuc SDR ATP inconclusive | FLuc inh-2 0.62µM
Cc1nnc(-c2cc(-c3cccc(N(C)C)c3)ccn2)n1Cc1ccncc1	3T3 cytotox inconclusive
O=C(NCC1Cn2cccc2CN1Cc1cccnc1)c1cccc(F)c1 (stereo not given)	none (no result: FLuc inh-1, NPR1 antag)
Cn1ncc(N2CCN(CC3(O)CCCNC3)CC2)cc1=O (stereo not given)	HEK cytotox inconclusive
COc1cccc(CN2CCc3nc(C(=O)Nc4nc(C)cs4)oc3CC2)c1	FLuc inh-1 7.1µM, SNCA expr inh inconclusive, 3T3 cytotox inconclusive, HEK cytotox inconclusive | FLuc SDR -ATP inconclusive | FLuc SDR ATP inactive | FLuc inh-2 inconclusive
CCCc1ccc(OCc2ccc(C(=O)Nc3ccccc3C(=O)OC)o2)cc1	none (no result: FLuc inh-1, NPR1 antag, 3T3 cytotox, HEK cytotox) | FLuc SDR -ATP inactive | FLuc SDR ATP inconclusive | FLuc inh-2 inconclusive
Fc1ccc(-n2ncc3c(N4CCCCC4)nc(NN4CCOCC4)nc32)cc1	none (no result: FLuc inh-1, SNCA expr inh, NPR1 antag, HEK293 viab, 3T3 cytotox, HEK cytotox) | FLuc SDR -ATP inactive | FLuc SDR ATP inactive | FLuc inh-2 inactive
O=C(NCCC1CCCCC1)c1c[nH]c2ncccc12	FLuc inh-1 5.62µM, NPR1 antag inconclusive, 3T3 cytotox inconclusive, HEK cytotox 70.8µM | FLuc SDR -ATP inconclusive | FLuc SDR ATP inactive | FLuc inh-2 18µM
COCCN1CCNc2cc(-c3cccc(N(C)C)c3)ncc2C1	none (no result: FLuc inh-1, SNCA expr inh, NPR1 antag, HEK293 viab, 3T3 cytotox, HEK cytotox) | FLuc SDR -ATP inactive | FLuc SDR ATP inconclusive | FLuc inh-2 16µM
COc1cc(F)ccc1-c1nccc2c(=O)cc(-c3cnn(C)c3)oc12	HEK293 viab inconclusive, 3T3 cytotox inconclusive, HEK cytotox inconclusive
O=C(Nc1ccc(F)cc1)c1ccc(Cn2ccn3nc4c(c3c2=O)CCCC4)cc1	none
O=C(c1ccc(C(F)(F)F)cc1)N1CCCC(C(=O)N2CCCC(c3nc4ccncc4[nH]3)C2)C1 (stereo not given)	3T3 cytotox inconclusive, HEK cytotox inconclusive (no result: FLuc inh-1, NPR1 antag)
CC(=O)Nc1cccc(-c2cc3c(cn2)CN(Cc2ccccc2)CCN3)c1	FLuc inh-1 14µM, 3T3 cytotox inconclusive, HEK cytotox inconclusive | FLuc SDR -ATP inactive | FLuc SDR ATP inactive | FLuc inh-2 inconclusive
COc1ccc(C(=O)NC2CCCN(c3cc(-c4ccc(Cl)cc4)[nH]n3)C2)cc1OC (stereo not given)	FLuc inh-1 3.98µM, 3T3 cytotox inconclusive, HEK cytotox 35.5µM | FLuc SDR -ATP inactive | FLuc SDR ATP inactive | FLuc inh-2 6.24µM
